This is part of a sample that, as a whole, favours compounds with a hit. Of some 83,000 tested, about 20% had one in any assay.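 The endpoint reported here, percent growth, reads 100 for growth as untreated, 0 for no net growth and -100 for all cells dead.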 Activity calls are given as the source filed them. Rule for the calls: active = growth percent below 10; inactive = the rest.

The subject of the experiment is ACHN renal. The experiment in a line: NCI-60 one-dose screen, 48 h (100 = growth as untreated, 0 = no growth, -100 = all killed). The settings on record: 10 µM unless noted.
Turning to `COc1ccccc1Cn1cc2c(c1)-c1oncc1CC2`, the growth was 55.5% (inactive). The figure for `CC1=NN(c2cccc(Cl)c2)C(=O)/C1=C\c1cn(-c2nc(N3CCOCC3)nc(N3CCOCC3)n2)c2ccccc12` is 103% (inactive); for `NC(=O)c1c(Nc2ccccc2)nn2cc(-c3nc4ccccc4s3)c(N)nc12` it is 96.3% (inactive); for `COc1cc(/C(=C2/O[C@@H]([C@H]3COC(C)(C)O3)[C@H]3OC(C)(C)O[C@@H]23)c2ccc3c(c2)OCO3)cc(OC)c1OC` it is 26.4% (inactive).

For `O=C(N/N=C/c1coc2ccccc2c1=O)c1cc2oc(-c3ccccc3)cc2[nH]1`, the growth is 106% (inactive).

With `CCCCCCCCCC[N+](C)(C)C`, the growth is 24.9% (inactive).

`CCCCCCC(=O)C(C)C`: the growth was 103% (inactive). As for `CCCC(=O)NNc1[nH]c(-c2ccc(OC)cc2)cc1C(=O)OCC`, the growth was 73.1% (inactive). Regarding `O=C1c2cc([N+](=O)[O-])ccc2-c2cc(Cl)c(NC(=O)C(F)(F)F)cc21`, the growth is 99.5% (inactive). The same measure for `N=C(c1ccccc1)N(Cc1ccccc1)Cc1ccccc1`: 93.7% (inactive); for `CSCc1ncc(-c2ccc(C(F)(F)F)cc2)c(NC2CCCCCC2)n1`: 77.9% [25 µM] (inactive). Turning to `O=C(Nc1cccc(Cn2c(=O)[nH]c3ccc(Oc4ncccn4)cc3c2=O)c1)c1ccc(Cl)cc1`, the growth is 40.3% (inactive). The same measure for `CC[C@H](Nc1ncnc2nc[nH]c12)c1nc2cccc(NCc3ccc(C(=O)NO)o3)c2c(=O)n1-c1ccccc1`: 97.3% (inactive); for `CCCCCCCCCC[N+](C)(C)N`: 105% (inactive); for `C=C(C)C(C(=O)OCC)(C(=O)OCC)C(C)C`: 104% (inactive). The figure for `COC1=CC(c2ccc[nH]2)=N/C1=C\c1[nH]c(C)c(C(=O)CCCCC(=O)NC(C)(C)C)c1C` is 71.8% (inactive); for `COc1ccc(NC(=O)/C=C(C)/C=C/C=C(C)/C=C/C2=C(C)CCCC2(C)C)cc1` it is 54% (inactive); for `CCCCCCCCc1ccc(OCCOCC[N+](C)(C)CC)cc1` (tested in a mixture with another compound) it is 102% (inactive). The figure for `COc1cc2c(cc1OC)C(Cc1cc(OC)c(OC)cc1[N+](=O)[O-])=NCC2` is 85.2% (inactive). Consider `O=C1CCNC1`, for which the growth was 101% (inactive). The figure for `COc1ccc(-c2nnc(SCC(=O)Nc3ccc(C(=O)/C=C/c4cc(OC)c(OC)c(OC)c4)cc3)n2-c2ccccc2)cc1OC` is 1.79% [100 µM] (active); for `O=S(=O)(O)c1ccc2c(c1)Sc1cc(S(=O)(=O)O)ccc1O2` it is 112% (inactive). The figure for `Cc1ccc(S(=O)(=O)Nc2cccc(Cn3c(=O)[nH]c4ccc(Oc5ncccn5)cc4c3=O)c2)cc1` is 87.7% (inactive); for `CCCCCCCCCCC(C[N+](C)(C)C/C=C/c1ccccc1)C(O)c1ccccc1` (stereo not given) it is 72.2% (inactive). The same measure for `COc1ccc(/C=C2\CCCC3=C2N=C2SC=NN2C3c2ccc(OC)c(OC)c2)cc1OC` (stereo not given): 37.4% (inactive); for `COc1cc(CCNc2cnc3cc(N)cc(N)c3n2)cc(OC)c1`: 106% (inactive). For `O=C(CCl)c1ccc2c(c1)CCCC2`, the growth is 98.4% (inactive).

For the compound `Cc1ccc(C(=O)Nc2ccc(CN3CCN(C)CC3)c(C(F)(F)F)c2)cc1C#Cc1cnc(N)c2ccc(F)cc12`, the growth was -100% (active). Regarding `Cc1ccc(C(=O)Nc2ccc(CN3CCN(C)CC3)c(C(F)(F)F)c2)cc1C#Cc1cncc2ncccc12`, the growth is -98.9% (active). The same measure for `O=C(Nc1ccc(-n2cc(-c3ccncc3)c(-c3ccc(Cl)c(O)c3)n2)cc1)c1cc(C(F)(F)F)cc(C(F)(F)F)c1`: 54.3% (inactive).

Regarding `CCCCCCCCCC(C)NC(=O)CCl` (stereo not given), the growth is 93% (inactive).

In the case of `COc1ccc(C(=O)CN2C(=O)NC(c3ccccc3)(c3ccccc3)C2=O)cc1`, the growth is 104% (inactive). The figure for `CCCCCCCCC(=O)Nc1ccc(O)cc1` is 79.2% (inactive).

In the case of `COc1ccc(-c2nc(SCC(C)C)nc(Nc3ccccc3)c2C#N)cc1`, the growth was 27.4% (inactive). As for `N#Cc1ccc(NC2c3ccccc3CC2O)cc1` (stereo not given), the growth was 104% (inactive). The same measure for `N#CCCCCCCCCCCC#N`: 107% (inactive); for `CCOC(=O)c1ccc2n1CCCc1cnc(NC(C)=O)nc1-2`: 99.3% (inactive); for `O=C(/C(Br)=C/c1ccccc1)c1ccccc1`: -71.3% (active).

Consider `COc1ccc2c(N)ncc(C#Cc3cc(C(=O)Nc4ccc(CN5CCN(C)CC5)c(C(F)(F)F)c4)cnc3C)c2c1`, for which the growth is -78.5% (active). Regarding `CCCCCCCCCCCC(=O)OC(C)C(=O)Nc1ccccc1` (stereo not given), the growth was 87.6% (inactive).

The values above are taken from PubChem BioAssay (NCI).
